The test system of assay [1] is Human papillomavirus type 1a protein E7 (residues 44-93). In words: small molecules binding HPV E7 44-93 – biochemical, small-molecule microarray, residues 44-93, 635 nm fluorescence, primary screen (AID 1108).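 Also: E7 fragment applied at 1 µg/mL in TBST for 1 h at 4 C; score combines spot fluorescence with its signal to noise ratio.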 Conditions: fluorescence 635 nm, higher = more signal.
Assay [2] is described as follows: hepatitis C replication reporter changes, two-sided – Huh7 cells, luciferase reporter, HCV replication inhibitor project, primary screen (AID 1109).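 Also: huh7 hepatoma cells harbouring a luciferase neomycin HCV replicon reporter; luciferase luminescence as measure of HCV replicon replication; test concentration not given here.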 Particulars: Huh7 HCV replicon luciferase reporter, 48 h; higher = more signal.
The target of assay [3] is Left-right determination factor 2 (Homo sapiens) (UniProt O00292). In words: small molecules binding LEFTY2 protein – biochemical, small-molecule microarray, 635 nm fluorescence scan, primary screen (AID 1110). Particulars: higher = more signal.
Chain of Left-right determination factor 2 (Homo sapiens) (O00292 whole entry, looked up): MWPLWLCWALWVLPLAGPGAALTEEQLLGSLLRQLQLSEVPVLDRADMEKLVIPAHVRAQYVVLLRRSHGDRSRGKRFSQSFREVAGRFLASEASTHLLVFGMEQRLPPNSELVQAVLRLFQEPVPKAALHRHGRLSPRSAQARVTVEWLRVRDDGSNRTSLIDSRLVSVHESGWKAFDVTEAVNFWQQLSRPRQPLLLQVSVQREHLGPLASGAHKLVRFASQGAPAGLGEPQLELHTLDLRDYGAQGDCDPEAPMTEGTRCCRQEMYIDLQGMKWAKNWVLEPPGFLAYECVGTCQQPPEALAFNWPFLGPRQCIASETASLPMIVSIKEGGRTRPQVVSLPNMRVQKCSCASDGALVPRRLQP
In assay [4] the target is Calmodulin-1 (Homo sapiens) (UniProt P0DP23). The experiment in a line: small molecules binding calmodulin-1 with EGTA – biochemical, small-molecule microarray, Cy5-labelled CALM1, profiling panel (AID 1111).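 Also: labelled calmodulin applied in Tris saline Tween buffer holding calcium plus EGTA and DTT.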 Conditions: Cy5-CALM1 binding fluorescence, higher = more signal.
Assay [5] shares this target. In words: small molecules binding Ca-loaded calmodulin-1 – biochemical, small-molecule microarray, Cy5-labelled CALM1, plus calcium, artefact control for SMM control-protein annotation, profiling panel (AID 1112).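 Also: score merges spot fluorescence with signal to noise from triplicate slides.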 Conditions: Cy5-CALM1 binding fluorescence, higher = more signal.
Assay [6] can be described thus: probe aWnt5a binding to arrayed compounds – biochemical, biotinylated probe, 635/667 nm fluorescence, primary screen (AID 1113).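 Also: score merges 667 nm fluorescence intensity with signal-to-noise per printed feature.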 Particulars: small-molecule microarray, higher = more signal.
A short description of assay [7]: probe aShh binding to arrayed compounds – biochemical, biotinylated probe, 635/667 nm fluorescence, primary screen (AID 1114).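 Also: probe is biotin-labelled aShh protein from a stem cell growth factor screen; measures binding of labelled protein to compounds printed on the slide; score merges feature fluorescence at 667 nm with signal-to-noise.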 Particulars: small-molecule microarray, higher = more signal.
Assay [8] is described as follows: probe aNog binding to arrayed compounds – biochemical, biotinylated probe, 635/667 nm fluorescence, primary screen (AID 1115).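 Also: probe is biotinylated aNog protein used at 0.15 µg/mL for 1 h at 4 C; z-score combines 667 nm fluorescence of each spot with its signal to noise.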 Conditions: small-molecule microarray, higher = more signal.
Assay [9] deals with Torsin-1A-interacting protein 1 (Homo sapiens) (UniProt Q5JTV8). In words: compound microarray binding of lysate hLAP1 – cell lysate, small-molecule microarray, COS7 lysate, 635/667 nm fluorescence, primary screen (AID 1116). Conditions: 635 nm fluorescence, higher = more signal.
Chain of Torsin-1A-interacting protein 1 (Homo sapiens) (Q5JTV8 whole entry, looked up): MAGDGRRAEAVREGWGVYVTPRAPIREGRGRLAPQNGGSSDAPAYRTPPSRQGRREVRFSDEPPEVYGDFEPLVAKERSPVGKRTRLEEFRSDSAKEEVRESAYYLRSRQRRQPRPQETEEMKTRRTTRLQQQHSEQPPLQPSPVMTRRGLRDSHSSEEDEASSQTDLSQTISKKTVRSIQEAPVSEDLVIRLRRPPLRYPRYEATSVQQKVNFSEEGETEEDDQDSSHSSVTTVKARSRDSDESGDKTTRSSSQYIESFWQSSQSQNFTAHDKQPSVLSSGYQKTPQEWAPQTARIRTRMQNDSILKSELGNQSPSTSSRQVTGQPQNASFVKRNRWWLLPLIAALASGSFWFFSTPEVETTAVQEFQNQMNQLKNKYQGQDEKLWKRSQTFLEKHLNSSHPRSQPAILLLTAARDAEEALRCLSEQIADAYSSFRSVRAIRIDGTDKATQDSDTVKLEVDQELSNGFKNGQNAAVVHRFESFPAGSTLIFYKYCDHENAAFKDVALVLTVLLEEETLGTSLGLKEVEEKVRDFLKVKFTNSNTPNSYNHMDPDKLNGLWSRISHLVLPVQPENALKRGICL
The target in assay [10] is Alpha-bungarotoxin (Bungarus multicinctus) (UniProt P60615). In words: compounds binding labelled alpha-BTX control protein – biochemical, small-molecule microarray, Alexa647 label, 635/667 nm fluorescence, artefact control for SMM control protein annotation, profiling panel (AID 1117). Particulars: alpha-BTX-A647 binding fluorescence, higher = more signal.
Chain of Alpha-bungarotoxin (Bungarus multicinctus) (P60615 whole entry, looked up): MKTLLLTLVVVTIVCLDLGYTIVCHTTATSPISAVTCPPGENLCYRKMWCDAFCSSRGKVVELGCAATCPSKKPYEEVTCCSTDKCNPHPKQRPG

Turning to `COc1ccc(O[C@@H]2[C@H](O)CO[C@@H]2C=Cc2ccccc2)cc1`, the composite z-score in [1] is 0.16; in assay [3], 0.138; in assay [4], 0.0425; in [5], -0.665; in [6], -0.148; in assay [7], -0.399. Also, the composite z-score is -0.111 in [8], 0.288 in assay [9] and 0.369 in assay [10]. Also, the z-score in assay [2] was 0.238.

Consider `CCCCc1nc2c(c3c1C[C@H](C)OC3)CN(CCOc1ccccc1)CC2`, for which the composite z-score was 0.348 in [1]; 0.814 in assay [3]; -0.407 in assay [4]; -0.7 in assay [5]; -0.0738 in assay [6]; -0.0977 in assay [7]. In addition, the composite z-score in assay [8] is -0.304; in [9], 0.56; in [10], 0.672. Besides, the z-score in [2] is -0.659.

On to `CCOC(=O)[C@H](CC(C)C)NC(=O)CCC1CC(OC(=O)NCCc2ccc(F)cc2)CC2(CCCC(COC(=O)NCC3CCCCC3)O2)O1` (stereo not given in full), for which the composite z-score is 0.723 in [1]; 0.351 in [3]; 0.255 in [4]; -0.622 in [5]; -0.19 in assay [6]; -0.0362 in [7]. Moreover, the composite z-score is -0.45 in assay [8], 0.627 in assay [9] and 0.596 in assay [10]. For the same molecule, the z-score in assay [2] is -1.11.

As to `CCN1C(=O)[C@H]2[C@H]3[C@H](O)[C@H](O)CC(=NOC[C@H]4O[C@H](c5ccccc5)C=C[C@@H]4Oc4ccc(OC)cc4)[C@@H]3CC[C@H]2C1=O`, the composite z-score was 0.783 in assay [1]; 0.621 in assay [3]; 0.406 in assay [4]; -0.332 in assay [5]; -0.0045 in assay [6]; 0.318 in assay [7]. Also, the composite z-score in [8] came out at 0.364; in [9] it was 0.447; in assay [10], 1.05. In addition, the z-score in assay [2] was -1.65.

`CCOC(=O)[C@H](CC(C)C)NC(=O)CCC1CC(OC(=O)NCCc2ccc(F)cc2)CC2(CCCC(COC(=O)NCCc3ccc(Cl)cc3)O2)O1` (stereo not given in full): the composite z-score was 0.585 in [1]; 0.839 in assay [3]; -0.222 in assay [4]; -0.0499 in assay [5]; -0.0044 in assay [6]; -0.156 in assay [7]. Further, the figures for the composite z-score in [8], in assay [9] and in [10] were -0.45, 0.456 and 1.02, respectively. Besides, the z-score in assay [2] was -1.19.

Turning to `CC(C)CON=C1[C@H]2CCn3c(=O)n(Cc4cc5c(cc4Cl)OCO5)c(=O)n3[C@H]2[C@H](O)[C@@H]2O[C@H]12`, the composite z-score in [1] is 0.271; in [3], 0.389; in [4], -0.0844; in assay [5] it was -0.635; in assay [6], -0.0758; in [7], 0.0815. Also, the composite z-score in [8] was -0.329; in assay [9], 0.38; in assay [10], 0.351. Besides, the z-score in assay [2] is 0.0671.

With `CO[C@H](C1CCCCC1)[C@H](C)C=CCC(=O)OCCCc1ccccc1`, the composite z-score is -0.743 in [1]; 0.291 in [3]; -0.376 in [4]; -0.937 in assay [5]; -0.0874 in assay [6]; -0.366 in [7]. The composite z-score is -0.27 in assay [8], 0.099 in [9] and -0.051 in assay [10]. The same molecule displayed a z-score in [2] of 0.714.

As to `C[C@@H]1C=CCC(=O)OC[C@H]2O[C@@H](C=C[C@@H]2O)[C@H](C)C=CCC(=O)OC1`, the composite z-score in assay [1] was -1.9; in assay [3], 1.59; in assay [4], -1.35; in assay [5], -2.47; in assay [6], -0.359; in assay [7], -0.0626. Moreover, the figures for the composite z-score in [8], in [9] and in assay [10] were -0.285, 0.113 and 0.981, respectively. Also, the z-score in [2] is -0.362.

Take `CC(CCN1CCCCc2nc(C)c(C)cc21)=NOC[C@@H](O)COCc1ccco1`: the composite z-score in assay [1] is -1.68; in [3], 1.61; in [4], -1.34; in assay [5] it was -1.81; in [6], -0.129; in [7], 0.0121. The composite z-score in [8] was -0.911; in assay [9], 0.43; in assay [10], -0.527. This molecule also had a z-score in [2] of 0.0716.

For `CCN1C(=O)[C@H]2[C@H]3[C@H](O)[C@H](O)CC(=O)[C@H]3CC[C@H]2C1=O`, the composite z-score in [1] was 0.566; in assay [3], 0.872; in assay [4], -0.123; in assay [5], -0.448; in [6], -0.0472; in assay [7], 0.0278. Further, the composite z-score was -0.158 in assay [8], 0.161 in assay [9] and 0.113 in assay [10]. Moreover, the z-score in assay [2] is -0.693.

For `CCOC(=O)[C@H](Cc1ccccc1)NC(=O)CCC1CC(OC(=O)NCCc2ccc(F)cc2)CC2(CCCC(COC(=O)NCCc3ccc(Cl)cc3)O2)O1` (stereo not given in full), the composite z-score in assay [1] is 1.33; in assay [3], 0.546; in assay [4], 1.28; in assay [5], 0.198; in assay [6] it was -0.158; in assay [7] it was -0.0977. Further, the composite z-score in [8] is 0.232; in [9], 0.949; in assay [10], 0.49. The z-score in assay [2] is -0.226.

As for `C[C@H]1COC(=O)[C@@H]2CCCN2C(=O)[C@@H](C)COC(=O)[C@H](Cc2ccccc2)NC1=O`, the composite z-score was 0.851 in assay [1]; 0.474 in [3]; -0.099 in [4]; -0.447 in [5]; -0.124 in assay [6]; -0.206 in [7]. In addition, the figures for the composite z-score in assay [8], in [9] and in assay [10] were -0.3, 0.308 and 0.158, respectively. Moreover, the z-score in [2] was -1.34.

On to `CC(=O)OC[C@H]1O[C@H](CC=NO[C@H](C)c2cn([C@H](CO)Cc3ccccc3)nn2)C=C[C@@H]1OC(C)=O`, for which the composite z-score is 1.16 in assay [1]; 0.852 in assay [3]; 0.081 in assay [4]; -0.367 in assay [5]; -0.0231 in assay [6]; -0.0553 in [7]. The figures for the composite z-score in assay [8], in assay [9] and in assay [10] were 0.223, 0.213 and 1.27, respectively. Also, the z-score in assay [2] is -0.355.

For the molecule `COC(=O)[C@@H]1CC[C@H](C)[C@@H](c2ccc(C)cc2)N1C(=O)c1ccc(C=NOCC[C@@H]2C=C[C@H](OC(C)=O)[C@@H](COC(C)=O)O2)cc1`, the composite z-score in [1] was 0.875; in assay [3], 0.465; in [4] it was -0.0548; in [5], -0.141; in assay [6] it was -0.0778; in assay [7], -0.0553. Also, the composite z-score in [8] is -0.37; in assay [9], 1.41; in assay [10], 0.646. Moreover, the z-score in [2] was -0.852.

Take `COC(=O)[C@@H]1CC[C@H](C)[C@@H](c2ccc(C)cc2)N1C(=O)c1ccc(C=NOC[C@@H](C)[C@H](OCc2ccccc2)C(C)C)cc1`: the composite z-score in [1] was 1.09; in [3], 0.583; in assay [4], -0.0027; in assay [5], -0.607; in [6], -0.0276; in assay [7] it was -0.0553. Further, the values for the composite z-score in assay [8], in [9] and in [10] were -0.302, 1.27 and 1.25, respectively. In assay [2], the z-score was -0.989.

In the case of `C=CC[C@@H]1C=C[C@H](ON=C(C)CCC(=O)OC[C@H]2O[C@H](C#Cc3ccccc3)C=C[C@@H]2Oc2ccc(C)cc2)[C@@H](CO)O1`, the composite z-score in assay [1] was 1.42; in assay [3], 0.605; in [4], 0.759; in assay [5] it was 0.188; in [6], -0.0236; in assay [7] it was 0.0639. Besides, the composite z-score in [8] was -0.0463; in assay [9], 0.728; in [10], 0.742. The z-score in assay [2] is 0.568.

Turning to `COC(=O)[C@H]1O[C@@H](c2c(OC)c(OC)c(C)c(OC)c2OC)[C@H](C)[C@@H](O)[C@H]1C`, the composite z-score in [1] was 1.08; in assay [3], 0.685; in assay [4], -0.112; in [5], -0.421; in assay [6] it was -0.157; in assay [7], -0.0769. Besides, the composite z-score in assay [8] turned out to be 0.0947; in assay [9], 0.407; in assay [10], 0.101. Moreover, the z-score in assay [2] worked out at 0.155.

Values taken from PubChem BioAssay.
